Screening data (PubChem BioAssay)
Mtb FBA inh: inhibitors of M. tuberculosis fructose-bisphosphate aldolase. purified M. tuberculosis FBA, fluorescence read-out. inhibition, % at 1 µM. AID 588726. actives 2.3% (n = 360,000). P9WQA3; in the data active = inhibition above about 27%;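 also: 0% = vehicle and 100% = reference inhibitor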
Mtb UGM inh: inhibitors of M. tuberculosis UDP-galactopyranose mutase; purified UGM, fluorescence polarization probe displacement; inhibition, % at 10 µM; actives 0.06% (n = 320,000); in the data active = inhibition above about 10%, passing the limit was not always enough
RecA intein inh: inhibitors of M. tuberculosis RecA intein splicing. P9WHJ3. cell-free RecA intein splicing, fluorescence. inhibition, % (concentration not given with the values). actives 0.75% (n = 290,000). AID 2221; in the data active = inhibition above about 30%;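 also: 0% = vehicle wells and 100% = reference inhibitor control wells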
Target sequence (P9WHJ3 whole entry, looked up): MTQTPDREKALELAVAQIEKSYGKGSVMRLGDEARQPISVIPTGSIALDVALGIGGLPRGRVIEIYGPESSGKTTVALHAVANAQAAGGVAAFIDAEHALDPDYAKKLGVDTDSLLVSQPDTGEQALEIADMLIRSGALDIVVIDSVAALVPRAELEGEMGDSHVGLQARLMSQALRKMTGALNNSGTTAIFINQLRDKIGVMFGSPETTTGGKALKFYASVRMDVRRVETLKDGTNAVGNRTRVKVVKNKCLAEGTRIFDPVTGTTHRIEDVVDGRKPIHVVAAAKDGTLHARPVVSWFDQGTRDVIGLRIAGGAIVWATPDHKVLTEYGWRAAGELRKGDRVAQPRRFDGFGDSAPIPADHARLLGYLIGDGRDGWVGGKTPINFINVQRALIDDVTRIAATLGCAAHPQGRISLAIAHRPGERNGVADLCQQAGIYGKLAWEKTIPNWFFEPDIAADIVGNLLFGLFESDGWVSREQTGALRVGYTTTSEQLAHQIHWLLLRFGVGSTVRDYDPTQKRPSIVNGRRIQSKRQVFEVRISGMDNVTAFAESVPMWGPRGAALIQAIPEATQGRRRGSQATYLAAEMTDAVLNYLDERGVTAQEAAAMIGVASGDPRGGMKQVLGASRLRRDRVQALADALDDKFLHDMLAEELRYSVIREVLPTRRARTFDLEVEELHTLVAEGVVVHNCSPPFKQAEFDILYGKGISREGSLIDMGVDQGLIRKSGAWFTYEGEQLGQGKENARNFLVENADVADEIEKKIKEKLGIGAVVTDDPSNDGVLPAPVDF
Mtb betalactam: beta-lactam sensitization of Mtb H37Rv; actives 0.27% (n = 330,000); M. tuberculosis H37Rv growth with meropenem, percent inhibition; AID 434955; inhibition, % at 25 µM; call rule not given here;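 also: growth measured after seven days incubation then overnight dye step; 0% = bacteria only wells and 100% = bacteria with antibiotic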
Rv3671c protease: Rv3671c (M. tuberculosis) protease inhibition; inhibition, % at 5.96 µM; actives 0.048% (n = 320,000); in the data active = inhibition above about 38%;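 also: extracellular domain of Rv3671c used as enzyme; 0% = enzyme with DMSO and 100% = no enzyme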
GDH-TPI counter: counter-screen for M. tuberculosis FBA inhibitors: GDH-TPI coupled enzymes. AID 588335. actives 1.2% (n = 360,000). inhibition, % at 4.8 µM. GDH-TPI coupled enzyme counterscreen, NADH absorbance; in the data active = inhibition above about 30%;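 also: 0% = DMSO wells and 100% = wells lacking the enzyme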
* = called active by the depositor; i = inactive; . = no result shown; + = active, no number. Most compounds without a hit are left out; they make up all but 4% or so of the library.

SMILES	Mtb FBA inh	Mtb UGM inh	RecA intein inh	Mtb betalactam	Rv3671c protease	GDH-TPI counter
CCCN1CCN(C(=O)C2CCN(S(=O)(=O)c3c(C)noc3/C=C/c3ccc(C)cc3)CC2)CC1	-2	1	0	38	-1	32*
CCOc1ccc(/C=C/C(=O)N2CCOCC2)cc1OC	6	1	4	-15	1	32*
CS(=O)(=O)c1ccc(NC(=O)c2cccc(S(=O)(=O)N3CCN(Cc4ccccc4)CC3)c2)cc1	0	1	.	-5	-32	1
Cc1c(C#N)c(NC(=O)CCl)n(Cc2ccc(F)cc2)c1C	0	2	56*	4	0	0
Cc1ccc(C(=O)Nc2ccc([N+](=O)[O-])cn2)o1	-5	0	4	-1	-3	40*
CC1CN(Cc2cc(=O)oc3cc(O)ccc23)CC(C)O1 (stereo unspecified)	161*	0	-89	-11	0	7
CC(/C=N/NC(=O)c1ccc(Br)cc1)=C\c1ccccc1	0	2	-2	11	-13	19
CN(c1ccccc1C(=O)Nc1ccc(CC#N)cc1)S(=O)(=O)c1ccccc1	0	0	0	-4	4	-17
N[C@@H](Cc1ccc(N(CCCl)CCCl)cc1)C(=O)O	5	2	.	-3	-9	33*
COc1ccc(CC(=O)N/N=C(/C)CC(=O)N(C)c2ccccc2)cc1	4	-2	30*	-5	1	1
CCN1C(=O)C(CC(=O)NCCc2ccccc2)N(NC(=O)c2ccc(Br)cc2)C1=S (stereo unspecified)	-1	.	.	.	.	-5
CCN(CC)c1ccc2cc(-c3nc4ccccc4[nH]3)c(=O)oc2c1	2	31*	.	13	-3	9
O=C(N/N=C/c1ccc(-c2ccccc2[N+](=O)[O-])o1)[C@H]1C[C@@H]1c1ccccc1	0	0	42*	18	-33	1
CCc1[nH]nc2c1C(Cc1ccccc1)C(C#N)=C(N)O2 (stereo unspecified)	6	1	59*	2	3	2
O=C(O)c1ccc(/C=C(\c2nc3ccccc3[nH]2)c2nc3ccccc3s2)cc1	-1	0	39*	0	-2	65*
Cc1nc(/C=C\C(=O)O)c2cc(C)oc2n1	+	3	-1	-6	4	8
O=C(c1ccc(-c2ccccc2)cc1)N1CCN(c2ccccn2)CC1	0	-2	3	-2	-3	-4
COc1ccc(N=Cc2c(O)n(-c3cccc(C)n3)c(=O)c3ccccc23)c(OC)c1	1	20*	-3	6	3	20
COc1ccccc1CNC(=O)C1CCCN(S(=O)(=O)c2c(C)[nH]c(=O)[nH]c2=O)C1 (stereo unspecified)	65*	0	-2	0	5	5
COc1ccc2oc(=O)c(C(=O)NC3CCCCCC3)cc2c1	10	1	.	4	-2	17
O=C1NC(c2ccc3c(c2)OCO3)Nc2ccccc21 (stereo unspecified)	20	0	-2	-5	-2	8
CCOP(=O)(OCC)c1nc(-c2cccc3ccccc23)oc1N1CCOCC1	+	-1	-20	2	-2	15
COc1ccc(CN2C(=O)C(CC(=O)NC3CCCC3)CC(C(=O)N(C)C)=C2C)cc1 (stereo unspecified)	2	.	.	.	.	1
C=C(C)CSc1nc2ccccc2c(=O)n1-c1c(C)n(C)n(-c2ccccc2)c1=O	1	3	4	-13	-1	5
CCOC(=O)/C(=C/c1c[nH]c2ccccc12)NC(C)=O	-2	-4	0	-11	-1	38*
SMILES	Mtb FBA inh	Mtb UGM inh	RecA intein inh	Mtb betalactam	Rv3671c protease	GDH-TPI counter
Cc1[nH]nc2c1C(Cc1ccccc1)C(C#N)=C(N)O2 (stereo unspecified)	-3	-3	27	-5	-4	3
c1ccc(C2[C@H]3CN(Cc4cccnc4)[C@H](c4ccccc4)C34CC2(c2cccnc2)C4)cc1 (stereo partly specified)	1	1	37*	81	4	4
O=C(O)c1ccc(-c2ccc(-c3ccccc3)cc2)s1	118*	0	2	2	-7	27
Cc1[nH]c(C)c(S(=O)(=O)NCCc2ccc(S(N)(=O)=O)cc2)c1C(=O)N1CCCC1	4	0	2	5	10	-13
COc1ccc(-c2cc(C(=O)N3CCCCCC3)c3ccccc3n2)cc1	150*	.	.	.	.	15
COc1ccc(C2Nc3ccccc3C(=O)N2Cc2ccccc2)cc1OC (stereo unspecified)	74*	-5	1	1	-6	-1
CN(C)c1ccc(/C=[N+](\[O-])C2SC(=S)N(C)C2(C)C)cc1 (stereo unspecified)	-3	1	-7	-2	3	34*
O=C(NCc1ccc(F)cc1)c1ccc(CS(=O)(=O)Cc2ccc(F)cc2)o1	0	2	-4	-8	1	-9
COCCCNc1nccn2ccnc12	3	.	.	.	.	8
Cn1cc(/C=C2\C(=O)NC(=O)N(c3ccccc3)C2=O)c2ccccc21	-5	14*	-3	98	-5	9
CCOC(=O)C1CCCN(CC(=O)/C=C2/N(C)c3ccccc3C2(C)C)C1 (stereo unspecified)	6	1	-4	15	-4	31*
CCCCN1C=C(C(=O)OC)C(c2ccccc2Cl)C(C(=O)OC)=C1	171*	0	-95	-9	-18	-2
O=C(N1CCOCC1)N1CCc2ccccc21	1	2	.	-1	-9	7
Cc1cc(OCC(=O)NCC2CCC(C(=O)O)CC2)c2c(C)cc(=O)oc2c1 (stereo unspecified)	21	4	-5	-3	-1	10
O=C(CN1CCN(C(=O)CNC(=O)c2ccc3c(c2)OCO3)CC1)Nc1cccc(F)c1	4	1	.	2	-4	2
CC(=Cc1ccccc1)C=C1SC(=S)N(CCCC(=O)Nc2ccc(C(=O)O)c(O)c2)C1=O	-4	.	.	.	.	31*
Cc1nnc(NC(=O)c2cc3ccccc3o2)s1	-2	0	-1	11	1	11
Cc1ccc(S(=O)(=O)N[C@H](C(=O)OCC(=O)NC(=O)C2CCCCC2)C(C)C)cc1	0	1	.	-3	0	8
COc1ccc(Nc2oc(-c3ccccc3)nc2C#N)cc1	3	2	-2	-4	6	7
CC(CC(=O)c1ccccc1)=NCC(O)CN=C(C)CC(=O)c1ccccc1 (stereo unspecified)	0	.	.	.	.	55*
CCOC(=O)c1ccc(N2C(=O)c3n[nH]c(-c4ccco4)c3C2c2ccc([N+](=O)[O-])cc2)cc1 (stereo unspecified)	-1	1	32*	.	-151	14
CCCCOc1ccc(C(=O)N/C(=C/C=C/c2ccccc2)C(=O)NCCO)cc1	-2	0	1	10	3	31*
Cc1cc(=O)oc(C)c1C(=O)NCc1c(F)cc(F)cc1F	-1	3	2	.	5	36*
CN(C(=O)c1cccc(NC(=O)Cc2ccc(NC(=O)C3CCCN(S(=O)(=O)c4cccc([N+](=O)[O-])c4)C3)cc2)c1)C1CCCCC1 (stereo unspecified)	-1	.	.	.	.	5
COc1ccc(CN2C[C@H]3CON(C)[C@H]3C[C@H]2c2ccc(-c3ccccc3)cc2)cc1	2	.	.	.	.	.
COc1ccc(CCNC(=O)c2cc3c(=O)n4cccc(C)c4nc3n(CCCN3CCOCC3)c2=N)cc1	18	-1	-3	7	-2	-6
Cc1cc(=O)oc(C)c1C(=O)NCCc1ccccc1	2	1	1	-11	-7	3
CC1CCN(CCCNC(=O)c2coc3nc4ccccc4nc23)CC1	+	-5	-20	-6	-1	8
